# Test results as given in the supplement of paper PMC8728848.
# The entries come from a sample that favours the strongest signals as a whole.
# B1: AT1G80310(18) (Arabidopsis thaliana), Q0WP36 (protein)
# chain: METTTTPLLPGDRSRCGWLRRRLRLKNPLSSELSGAVGDLGTFIPIVLTLTLVSNLDLSTTLIFTGFYNIATGLLFDIPMPVQPMKSIAAVAVSESPHLTPSQIAAAGASTAATLLLLGATGAMSFLYNIIPLPVVRGVQLSQGLQFAFTAIKYVRFNYDTATLKPSSSPRIWLGLDGLILALAALLFIILSTGSGNDREAEDGDLAETSSNESQSRRRRLRLLSSIPSALIVFALGLVLCFIRDPSIFKDLKFGPSKFHILRISWDDWKIGFLRAAIPQIPLSVLNSVIAVCKLSNDLFDKELSATTVSISVGVMNLIGCWFGAMPVCHGAGGLAGQYRFGARSGLSVIFLGIGKLIVGLVFGNSFVRILSQFPIGILGVLLLFAGIELAMASKDMNSKEDSFIMLVCAAVSMTGSSAALGFGCGVVLYLLLKLRTLDCSSVTLFSRSSDESQVDSEAAPRDV
# Columns and labels:
# Assay in all cases: glycan array binding signal (z-score within array); higher = stronger binding
# Settings in all cases: glycan notation: IUPAC condensed, linker removed
# [1] = molecular target: Fuc(a1-2)Gal(b1-3)GalNAc(a1-3)[Fuc(a1-2)]Gal(b1-4)GlcNAc
# Method in brief: (§1)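 From the Consortium for Functional Glycomics database, 3228 arrays were curated, keeping only those whose protein sequence was available. Binding is given as a within-array Z-score averaged across arrays sharing a protein sequence and across linkers. Negative Z-scores can be read as non-binding.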
# [2] = molecular target: Fuc(a1-2)Gal(b1-3)[Fuc(a1-4)]GlcNAc(b1-2)Man(a1-3)[Fuc(a1-2)Gal(b1-3)[Fuc(a1-4)]GlcNAc(b1-2)Man(a1-3)]Man(b1-4)GlcNAc(b1-4)GlcNAc
# Method in brief: as §1
# [3] = molecular target: Fuc(a1-2)Gal(b1-3)[Fuc(a1-4)]GlcNAc(b1-3)[Gal(b1-4)GlcNAc(b1-6)]Gal(b1-4)Glc
# Method in brief: as §1
# [4] = molecular target: Fuc(a1-2)Gal(b1-4)Fuc(a1-3)]GlcNAc(b1-2)Man(a1-3)[Fuc(a1-2)Gal(b1-4)[Fuc(a1-3)]GlcNAc(b1-2)Man(a1-6)]Man(b1-4)GlcNAc(b1-4)GlcNAc
# Method in brief: as §1
# [5] = molecular target: Fuc(a1-2)Gal(b1-4)GlcNAc(b1-2)Man(a1-3)[Fuc(a1-2)Gal(b1-4)GlcNAc(b1-2)Man(a1-6)]Man(b1-4)GlcNAc(b1-4)GlcNAc
# Method in brief: as §1
# [6] = molecular target: Fuc(a1-2)[Gal(a1-3)]Gal(b1-3)GlcNAc
# Method in brief: as §1
# [7] = molecular target: Fuc(a1-2)[Gal(a1-3)]Gal(b1-4)GlcNAc(b1-3)GalNAc
# Method in brief: as §1
# [8] = molecular target: Fuc(a1-2)[GalNAc(a1-3)]Gal(b1-3)GlcNAc(b1-3)GalNAc
# Method in brief: as §1
# [9] = molecular target: Fuc(a1-3)[Gal(b1-4)]Glc6S
# Method in brief: as §1
# [10] = molecular target: Fuc(a1-3)[Gal(b1-4)]GlcNAc(b1-6)GalNAc
# Method in brief: as §1
# Fuc(b1-3)GlcNAc = molecular target: Fuc(b1-3)GlcNAc
# Method in brief: as §1
# Gal(a1-2)Gal = molecular target: Gal(a1-2)Gal
# Method in brief: as §1
# Gal(a1-3)Gal = molecular target: Gal(a1-3)Gal
# Method in brief: as §1
# Gal(a1-3)Gal(b1-3)GlcNAc = molecular target: Gal(a1-3)Gal(b1-3)GlcNAc
# Method in brief: as §1
# Gal(a1-3)Gal(b1-4)Glc = molecular target: Gal(a1-3)Gal(b1-4)Glc
# Method in brief: as §1
# [11] = molecular target: Gal(a1-3)Gal(b1-4)GlcNAc(b1-2)Man(a1-3)[Gal(a1-3)Gal(b1-4)GlcNAc(b1-2)Man(a1-6)]Man(b1-4)GlcNAc(b1-4)GlcNAc
# Method in brief: as §1
# Gal(a1-4)GlcNAc = molecular target: Gal(a1-4)GlcNAc
# Method in brief: as §1
# [12] = molecular target: Gal(b1-3)GalNAc(b1-4)[Neu5Ac(a2-3)]Gal(b1-4)Glc
# Method in brief: as §1
# [13] = molecular target: Gal(b1-3)GlcNAc(b1-2)Man(a1-3)[GlcNAc(b1-4)][Gal(b1-3)GlcNAc(b1-2)Man(a1-6)]Man(b1-4)GlcNAc(b1-4)GlcNAc
# Method in brief: as §1
# [14] = molecular target: Gal(b1-3)GlcNAc(b1-3)GalNAc
# Method in brief: as §1
# [15] = molecular target: Gal(b1-3)[Fuc(a1-4)]GlcNAc(b1-2)Man
# Method in brief: as §1
# [16] = molecular target: Gal(b1-3)[Fuc(a1-4)]GlcNAc(b1-2)Man(a1-3)[Gal(b1-3)[Fuc(a1-4)]GlcNAc(b1-2)Man(a1-6)]Man(b1-4)GlcNAc(b1-4)[Fuc(a1-6)]GlcNAc
# Method in brief: as §1
# [17] = molecular target: Gal(b1-3)[GlcNAc(b1-6)]GalNAc
# Method in brief: as §1
# [18] = molecular target: Gal(b1-4)GlcNAc(b1-2)Man(a1-3)[Gal(b1-4)GlcNAc(b1-2)Man(a1-6)][GlcNAc(b1-4)]Man(b1-4)GlcNAc(b1-4)[Fuc(a1-6)]GlcNAc
# Method in brief: as §1
# [19] = molecular target: Gal(b1-4)GlcNAc(b1-2)Man(a1-6)Man(b1-4)GlcNAc(b1-4)GlcNAc
# Method in brief: as §1
# [20] = molecular target: Gal(b1-4)GlcNAc(b1-2)[Gal(b1-4)GlcNAc(b1-6)]Man(a1-6)[GlcNAc(b1-4)][Gal(b1-4)GlcNAc(b1-2)[Gal(b1-4)GlcNAc(b1-4)]Man(a1-3)]Man(b1-4)GlcNAc(b1-4)[Fuc(a1-6)]GlcNAc
# Method in brief: as §1
# [21] = molecular target: Gal(b1-4)GlcNAc(b1-3)Gal(b1-3)GalNAc
# Method in brief: as §1
# [22] = molecular target: Gal(b1-4)GlcNAc(b1-3)Gal(b1-3)GlcNAc
# Method in brief: as §1
# [23] = molecular target: Gal(b1-4)GlcNAc(b1-3)Gal(b1-4)GlcNAc(b1-3)Gal(b1-4)GlcNAc(b1-3)Gal(b1-4)GlcNAc(b1-2)[Gal(b1-4)GlcNAc(b1-3)Gal(b1-4)GlcNAc(b1-3)Gal(b1-4)GlcNAc(b1-3)Gal(b1-4)GlcNAc(b1-6)]Man(a1-6)[Gal(b1-4)GlcNAc(b1-3)Gal(b1-4)GlcNAc(b1-3)Gal(b1-4)GlcNAc(b1-3)Gal(b1-4)GlcNAc(b1-2)Man(a1-3)]Man(b1-4)GlcNAc(b1-4)[Fuc(a1-6)]GlcNAc
# Method in brief: as §1
# [24] = molecular target: Gal(b1-4)GlcNAc(b1-3)Gal(b1-4)GlcNAc(b1-3)GalNAc
# Method in brief: as §1
binder,measurement,setting,value
B1,glycan array binding signal (z-score),[1],-0.505
same,glycan array binding signal (z-score),[2],-0.097
same,glycan array binding signal (z-score),[3],-0.71
same,glycan array binding signal (z-score),[4],4.04
same,glycan array binding signal (z-score),[5],3.83
same,glycan array binding signal (z-score),[6],2.6
same,glycan array binding signal (z-score),[7],-1.01
same,glycan array binding signal (z-score),[8],0.205
same,glycan array binding signal (z-score),[9],1.38
same,glycan array binding signal (z-score),[10],0.051
same,glycan array binding signal (z-score),Fuc(b1-3)GlcNAc,-0.095
same,glycan array binding signal (z-score),Gal(a1-2)Gal,0.558
same,glycan array binding signal (z-score),Gal(a1-3)Gal,3.63
same,glycan array binding signal (z-score),Gal(a1-3)Gal(b1-3)GlcNAc,3.82
same,glycan array binding signal (z-score),Gal(a1-3)Gal(b1-4)Glc,-0.294
same,glycan array binding signal (z-score),[11],-0.855
same,glycan array binding signal (z-score),Gal(a1-4)GlcNAc,0.748
same,glycan array binding signal (z-score),[12],-0.754
same,glycan array binding signal (z-score),[13],1.46
same,glycan array binding signal (z-score),[14],0.082
same,glycan array binding signal (z-score),[15],2.96
same,glycan array binding signal (z-score),[16],-0.645
same,glycan array binding signal (z-score),[17],0.239
same,glycan array binding signal (z-score),[18],4.28
same,glycan array binding signal (z-score),[19],-0.165
same,glycan array binding signal (z-score),[20],2.65
same,glycan array binding signal (z-score),[21],-0.393
same,glycan array binding signal (z-score),[22],1.15
same,glycan array binding signal (z-score),[23],-0.802
same,glycan array binding signal (z-score),[24],-0.75
